Potency and outcome data for eight compounds are collected here from PubChem BioAssay (Tox21).

The nature of experiment [1]: qHTS assay for small molecules that induce genotoxicity in human embryonic kidney cells expressing luciferase-tagged ATAD5 - cell viability (AID 651634; calls by dose curve; note: nearly all actives have a fitted effect of over 25% in size). The method, boiled down: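 HEK293T cells carrying luciferase-tagged ATAD5, 2,000 cells/well, exposed to compound for 15.5 hr at 37C. Viability read as live-cell protease activity by CellTiter-Fluor fluorescence after 30 min at 37C.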
On the technique in general: Quantitative high-throughput screening tests each substance at several concentrations.

A short description of experiment [2]: qHTS assay for small molecule disruptors of the mitochondrial membrane potential (AID 720635). The method, boiled down:
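HepG2 cells (2,000/well) attached overnight at 37C, then took compound for 1 hr at 37C, 5% CO2. Mito-MPS dye was added for 30 min; fluorescence was read at 490/535 nm (monomers) and 540/590 nm (aggregates).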

Experiment [3] is described as follows: qHTS assay to test for compound auto fluorescence at 535 nm (green) in HEK293 cells (AID 720680).
Experiment [4] can be described thus: qHTS assay to test for compound auto fluorescence at 590 nm (red) in HEK293 cell free culture (AID 720683). The method, boiled down: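 Tox21 10K library compounds were pinned into cell-free DMEM with 10% FBS and fluorescence was read at excitation 540 nm. Activity is expressed as Rose Bengal sodium equivalency.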
A short description of experiment [5]: qHTS assay to identify small molecule antagonists of the glucocorticoid receptor (GR) signaling pathway - cell viability counter screen (AID 720693). Note: nearly all actives have a fitted effect of over 55% in size.
A short description of experiment [6]: qHTS assay for identifying genotoxic compounds that show differential cytotoxicity against isogenic chicken DT40 cell lines with known DNA damage response pathways - wild type cell line (AID 743012). Note: nearly all actives have a fitted effect of over 60% in size. Note: potency is the fitted concentration of half-maximal effect. Summed up:
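Wild-type DT40 cells (300/well) exposed to compounds for 40 hours at 37 C/5% CO2. Viability read by CellTiter-Glo luminescence after 30 min at room temperature.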

The nature of experiment [7]: qHTS assay for identifying genotoxic compounds that show differential cytotoxicity against isogenic chicken DT40 cell lines with known DNA damage response pathways - Rad54/Ku70 mutant cell line (AID 743015). Note: nearly all actives have a fitted effect of over 60% in size.
Experiment [8] in a line: qHTS assay to identify small molecule antagonists of the thyroid receptor (TR) signaling pathway - cell viability counter screen (AID 743064). Note: nearly all actives have a fitted effect of over 50% in size. Summed up:
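GH3.TRE-Luc cells, 4 h pre-plating; cpd + T3 1 nM final; 37 °C 23.5 h; CellTiter-Fluor 30 min; fluorescence read.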

Experiment [9] can be described thus: qHTS assay to identify small molecule antagonists of the thyroid receptor (TR) signaling pathway (AID 743065). Note: series mostly up to about 70 µM; nearly all actives have a fitted effect of over 55% in size. The method, boiled down:
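GH3.TRE-Luc rat pituitary cells carrying two TR response elements driving luciferase were plated for 4 h, given compound plus 1 nM T3 (final), and incubated 23.5 h at 37 C. ONE-Glo luminescence measured reporter inhibition; CellTiter-Fluor fluorescence tracked cytotoxicity.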

Experiment [10] deals with thyroid hormone receptor (rat, GH3 cells). The experiment can be described thus: qHTS assay to identify small molecule agonists of the thyroid receptor (TR) signaling pathway (AID 743066; calls by dose curve).
Experiment [11] has as its target Estrogen receptor (Homo sapiens) (UniProt P03372). The experiment can be described thus: qHTS assay to identify small molecule agonists of the estrogen receptor alpha (ER-alpha) signaling pathway (AID 743075; calls by dose curve;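 note: HEK293 GripTite cells with ER-alpha and UAS-driven beta-lactamase reporter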).
A short description of experiment [12]: qHTS assay to identify small molecule antagonists of the estrogen receptor alpha (ER-alpha) signaling pathway using the BG1 cell line (AID 743080; calls by dose curve;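 note: BG1 cells stimulated with 17beta-estradiol alongside compound; series mostly up to about 70 µM; nearly all actives have a fitted effect of over 25% in size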). The method, boiled down: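 Quantitative HTS on the Tox21 10K library: BG1 cells with endogenous ER-alpha and ERE-luciferase reporter, 17beta-estradiol stimulation, 21.5 h compound exposure, luminescence endpoint with parallel fluorescence cytotoxicity counter-read.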

Experiment [13] can be described thus: qHTS assay to identify small molecule that activate the aryl hydrocarbon receptor (AhR) signaling pathway - cell viability counter screen (AID 743086).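 Note: HepG2 liver cells carrying the AhR DRE luciferase reporter; series mostly up to about 70 µM; nearly all actives have a fitted effect of over 45% in size.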 The method, boiled down: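 HepG2-AhR-luc (HG2L7.5c1) cells, 4000/well, were preincubated 5 h at 37C, exposed to compound in qHTS format for 24 hr at 37C, then given CellTiter-Fluor for 30 min; viability was read as fluorescence in the reporter wells.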

Experiment [14] addresses Peroxisome proliferator-activated receptor gamma (Homo sapiens) (UniProt P37231). The experiment can be described thus: qHTS assay to identify small molecule agonists of the peroxisome proliferator-activated receptor gamma (PPARg) signaling pathway (AID 743094; active = well fitted activation curve with a large enough effect in the signal ratio in the repeat runs, not every such curve was filed as active; the % refers to the signal ratio). The method, boiled down: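 GeneBLAzer PPARg UAS-bla HEK293H cells were plated, rested 5 h, then exposed to compounds for 17 h at 37C. Beta-lactamase activity was read by LiveBLAzer B/G FRET substrate fluorescence after 1 h at room temperature.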

Experiment [15] deals with Nuclear receptor subfamily 1 group I member 2 (Homo sapiens) (UniProt O75469). Description: Human pregnane X receptor (PXR) activation by small molecules, qHTS assay (AID 1346985). Note: nearly all actives have a fitted effect of over 40% in size. The method, boiled down:
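DPX-2 cells (HepG2 co-transfected with a PXR response element and a CYP3A4-promoter luciferase construct) were seeded at 2,000 per well, rested 5 hr at 37C, then exposed to DMSO-dissolved compounds for 24 hr. Activation was read as luciferase luminescence.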

Experiment [16] in a line: qHTS assay for small molecule agonists of the p53 signaling pathway (AID 651631; calls by dose curve; note: nearly all actives have a fitted effect of over 15% in size). The method, boiled down:
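p53RE-bla HCT-116 cells; compounds 16 h, 37 °C; LiveBLAzer B/G FRET substrate 2 h RT; fluorescence intensity read-out, qHTS format.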

A short description of experiment [17]: qHTS assay to test for compound auto fluorescence at 590 nm (red) in HepG2 cells (AID 720674). The method, boiled down: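 Rose Bengal sodium served as the red fluorophore standard. HepG2 monolayers (overnight attachment, MEM with 10% FBS) were exposed to test compounds for 1 hr at 37 C and read at Ex 540/Em 590 nm.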
Experiment [18] can be described thus: qHTS assay to test for compound auto fluorescence at 460 nm (blue) in HEK293 cells (AID 720678). The method, boiled down:
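Measured: blue fluorescence (Ex 405/Em 460 nm) of compound-treated HEK293 cells, incubated overnight at 37C with 5% CO2 and scaled to triamterene equivalents.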

The target in experiment [19] is Glucocorticoid receptor (Homo sapiens) (UniProt P04150). Description: qHTS assay to identify small molecule agonists of the glucocorticoid receptor (GR) signaling pathway (AID 720691; active = well fitted activation curve with a large enough effect in the signal ratio in the repeat runs, not every such curve was filed as active; the % refers to the signal ratio). The method, boiled down: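 GR-bla HeLa cells carrying a GRE-driven beta-lactamase reporter, exposed to compounds for 18 h at 37 C. Reporter activation read as fluorescence after 2 h with LiveBLAzer B/G FRET substrate at room temperature.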
Chain of Glucocorticoid receptor (Homo sapiens) (P04150 whole entry, looked up): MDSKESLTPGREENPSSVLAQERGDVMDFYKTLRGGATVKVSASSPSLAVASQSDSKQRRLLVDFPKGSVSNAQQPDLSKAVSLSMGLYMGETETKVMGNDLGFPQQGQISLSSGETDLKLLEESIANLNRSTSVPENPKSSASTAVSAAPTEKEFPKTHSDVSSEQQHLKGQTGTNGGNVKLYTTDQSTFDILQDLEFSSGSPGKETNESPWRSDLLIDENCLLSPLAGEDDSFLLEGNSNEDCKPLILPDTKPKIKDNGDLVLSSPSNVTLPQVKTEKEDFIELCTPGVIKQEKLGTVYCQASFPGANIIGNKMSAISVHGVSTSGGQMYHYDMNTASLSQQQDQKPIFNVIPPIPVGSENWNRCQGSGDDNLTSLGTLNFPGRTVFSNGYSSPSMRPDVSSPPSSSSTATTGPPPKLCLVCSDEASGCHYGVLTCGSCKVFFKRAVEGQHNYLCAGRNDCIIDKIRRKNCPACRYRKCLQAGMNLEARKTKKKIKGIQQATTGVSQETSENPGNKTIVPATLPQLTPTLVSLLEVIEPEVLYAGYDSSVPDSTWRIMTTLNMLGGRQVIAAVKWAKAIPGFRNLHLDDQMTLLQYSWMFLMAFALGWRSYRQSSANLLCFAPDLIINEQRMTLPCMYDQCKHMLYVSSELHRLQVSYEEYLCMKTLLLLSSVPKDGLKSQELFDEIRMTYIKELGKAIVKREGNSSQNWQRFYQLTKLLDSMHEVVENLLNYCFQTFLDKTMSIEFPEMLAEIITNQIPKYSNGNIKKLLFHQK

The nature of experiment [20]: qHTS assay for identifying genotoxic compounds that show differential cytotoxicity against isogenic chicken DT40 cell lines with known DNA damage response pathways - Rev3 mutant cell line (AID 743014). Note: nearly all actives have a fitted effect of over 55% in size. Note: potency is the fitted concentration of half-maximal effect.

Inconclusive results are not listed. Activity calls are given as the source filed them. Unless noted, calls come from the whole dose curve; as a rule, active = well fitted curve in the direction sought with a large enough effect in the repeat runs; inconclusive = weak or mixed curves; inactive = no such curve, though single readings can be large; an effect the other way counts as inactive or inconclusive.

Chain of Peroxisome proliferator-activated receptor gamma (Homo sapiens) (P37231 whole entry, looked up): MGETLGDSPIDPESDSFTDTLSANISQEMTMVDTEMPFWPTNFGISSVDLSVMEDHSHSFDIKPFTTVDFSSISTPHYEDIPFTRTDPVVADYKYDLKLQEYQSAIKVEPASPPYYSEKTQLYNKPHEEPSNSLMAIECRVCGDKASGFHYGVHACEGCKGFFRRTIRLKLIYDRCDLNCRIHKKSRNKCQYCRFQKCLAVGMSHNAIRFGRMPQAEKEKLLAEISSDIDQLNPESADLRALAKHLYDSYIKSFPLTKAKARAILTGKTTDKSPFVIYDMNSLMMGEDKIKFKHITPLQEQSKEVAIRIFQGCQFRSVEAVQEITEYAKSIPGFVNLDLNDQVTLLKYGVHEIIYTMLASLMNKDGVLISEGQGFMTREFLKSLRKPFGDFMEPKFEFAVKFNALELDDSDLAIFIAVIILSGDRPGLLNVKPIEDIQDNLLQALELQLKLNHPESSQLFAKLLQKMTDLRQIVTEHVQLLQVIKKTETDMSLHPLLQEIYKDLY
Chain of Estrogen receptor (Homo sapiens) (P03372 whole entry, looked up): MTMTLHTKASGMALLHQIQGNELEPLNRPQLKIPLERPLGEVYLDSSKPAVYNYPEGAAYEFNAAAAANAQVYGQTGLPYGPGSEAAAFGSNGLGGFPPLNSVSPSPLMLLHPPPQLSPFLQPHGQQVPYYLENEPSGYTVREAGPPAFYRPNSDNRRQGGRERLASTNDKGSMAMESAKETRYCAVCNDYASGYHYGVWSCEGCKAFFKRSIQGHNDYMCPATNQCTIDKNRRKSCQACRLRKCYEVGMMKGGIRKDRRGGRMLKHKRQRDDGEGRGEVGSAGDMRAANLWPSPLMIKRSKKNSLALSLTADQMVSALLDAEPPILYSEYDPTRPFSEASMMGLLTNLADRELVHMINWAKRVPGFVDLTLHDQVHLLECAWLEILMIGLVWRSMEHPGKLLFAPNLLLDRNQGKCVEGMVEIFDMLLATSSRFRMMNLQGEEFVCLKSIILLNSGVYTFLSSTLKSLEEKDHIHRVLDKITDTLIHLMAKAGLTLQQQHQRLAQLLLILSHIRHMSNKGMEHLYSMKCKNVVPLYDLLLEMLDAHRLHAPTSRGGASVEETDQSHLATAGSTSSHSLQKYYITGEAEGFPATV

Turning to `CNC(C)C(O)c1ccc(O)cc1` (centres undefined), the Potency result in experiment [1], in [2], in experiment [3], in [5], in experiment [6] and in experiment [7] was “inactive” in each case. The Potency entry in [8], in experiment [9], in experiment [10], in experiment [11], in experiment [12] and in experiment [13] was “inactive” each time. The Potency result in experiment [14] and in [15] was “inactive” each time. In addition, the compound was called inactive in experiment [4].

On to `O=C(C[C@@H]1NCCC[C@H]1O)Cn1cnc2cc(Br)c(Cl)cc2c1=O`, for which the Potency entry in experiment [16], in experiment [1], in experiment [18], in [3], in experiment [19] and in experiment [5] was “inactive” throughout. The Potency result in [6], in [20], in experiment [7], in experiment [10], in experiment [11] and in [12] was “inactive” each time. Further, the Potency result in [13] and in experiment [15] was “inactive” in each case. Moreover, the compound was classed as inactive in experiment [17] and in [4].

Take `CN(C)[C@H](Cc1ccccc1)c1ccccc1`: the Potency entry in experiment [2], in [3], in [19], in experiment [5], in [6] and in experiment [20] was “inactive” each time. Also, the Potency entry in experiment [7], in experiment [8], in experiment [9], in experiment [10], in experiment [11] and in experiment [12] was “inactive” in each case. In addition, the Potency result in experiment [13], in [14] and in experiment [15] was “inactive” throughout. Moreover, the result in experiment [17] and in experiment [4] was inactive.

For `C[N+]1([O-])[C@@H]2CC(OC(=O)[C@H](CO)c3ccccc3)C[C@H]1[C@@H]1O[C@@H]12` (some centres undefined), the Potency entry in [1], in experiment [2], in experiment [3], in experiment [19], in experiment [5] and in experiment [6] was “inactive” each time. The Potency result in experiment [20], in [7], in [8], in experiment [9], in experiment [10] and in experiment [11] was “inactive” throughout. The Potency entry in [12], in experiment [13], in experiment [14] and in experiment [15] was “inactive” each time. Besides, the call in experiment [17] and in [4] was inactive.

`Cc1cccc(C(C)c2cnc[nH]2)c1C` (centres undefined): the Potency result in [2], in experiment [18], in experiment [19], in experiment [8], in experiment [9] and in experiment [10] was “inactive” throughout. The Potency entry in experiment [13] and in experiment [15] was “inactive” each time. Besides, the outcome in experiment [17] and in experiment [4] was inactive.

As to `O=C(CCl)c1ccc(Oc2ccc(C(=O)CCl)cc2)cc1`, the Potency result in [2], in [3], in experiment [8], in experiment [9], in experiment [10] and in experiment [11] was “inactive” each time. In addition, the Potency entry in experiment [12], in [13] and in experiment [15] was “inactive” each time. Besides, the compound was called inactive in experiment [17] and in experiment [4]. The figures for the Potency in [6] and in experiment [20] were 26.6 µM (active) and 29.8 µM (active), respectively.

As to `CCNC(C)Cc1cccc(C(F)(F)F)c1` (centres undefined), the Potency entry in experiment [1], in experiment [18], in experiment [3], in experiment [19], in experiment [5] and in experiment [6] was “inactive” throughout. The Potency entry in experiment [8], in experiment [9], in experiment [10], in experiment [11], in [12] and in experiment [14] was “inactive” in each case. For the same compound, the Potency result in [15] was “inactive”. Besides, the result in experiment [17] and in experiment [4] was inactive.

For `c1cc2c(c(NC3=NCCN3)c1)CCCC2`, the Potency result in [16], in experiment [2], in experiment [3], in experiment [19], in experiment [5] and in [10] was “inactive” throughout. Also, the Potency entry in experiment [13] and in experiment [15] was “inactive” in each case. Besides, the call in experiment [17] and in [4] was inactive.
